The structures appear in SMILES notation.

A short description of this assay: hepatitis C replication reporter changes, two-sided – Huh7 cells, luciferase reporter, HCV replication inhibitor project, primary screen (AID 1109).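 Also: huh7 hepatoma cells harbouring a luciferase neomycin HCV replicon reporter; luciferase luminescence as measure of HCV replicon replication; test concentration not given here.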 Conditions: Huh7 HCV replicon luciferase reporter, 48 h; higher = more signal.
For `COCCOC(=O)N1C(=O)[C@@]2(c3cc(C#CCCO)ccc31)[C@H](c1ccc(O)cc1)N1[C@H](c3ccccc3)[C@H](c3ccccc3)OC(=O)[C@H]1[C@@H]2C(=O)Nc1nc2ccccc2s1`, the z-score came out at 0.688.

Consider `COc1cc2c(cc1OC)CN(C(=O)[C@@H]1[C@H]3C(=O)O[C@H](c4ccccc4)[C@H](c4ccccc4)N3[C@H](c3ccccc3OCCO)[C@@]13C(=O)Nc1ccccc13)CC2`, for which the z-score is -2.02.

For `COc1ccc([Si](C)(C)[C@H]2[C@H](CCO)O[C@@]3(C(=O)N(Cc4ccc(N5CCCCC5=O)cc4)c4ccccc43)[C@@H]2C)cc1`, the z-score is -4.77.

`CCCCO[C@H]1C[C@H]2C(Br)=C[C@@]1(CO)C(=O)[C@]21CO1`: the z-score was -1.46.

For the compound `CCOC(=O)C[C@H]1[C@H](OC(=O)c2ccccc2-c2ccccc2)[C@@H](NC(=O)C2CCCCC2)c2cc(OCCCO)ccc2N1C(=O)c1ccccc1`, the z-score is -1.4.

`CO[C@H]1COC(=O)[C@H](C)NC(=O)CC=C[C@@H](C)[C@H](NS(=O)(=O)c2ccc(C)cc2)COC(=O)[C@@H](OCc2ccccc2)C=C[C@@H]1C` came in with a z-score of -0.179.

The compound `CC(C)CNC(=O)[C@@]1(C)c2ccccc2C(=O)N(Cc2ccc(OC(F)(F)F)cc2)[C@H]1c1ccc(CO)cc1` registered a z-score of 0.173.

In the case of `CC(C)C[C@@H]1NC(=O)[C@H]2C[C@@H](C(=O)NCCCCCC[N+](C)(C)C)[C@@H](c3ccc(O)cc3)N2C1=O`, the z-score worked out at 0.549.

`C=CC[C@@]1(C(=O)NCC(O)CO)N=C(c2ccc(OCCCO)cc2)O[C@@H]1c1ccccc1CN=[N+]=[N-]` (some centres undefined) returned a z-score of -1.11.

For the origin of these results see PubChem BioAssay.
